# Data from PubChem BioAssay AID651588 (Broad Institute, 2012).
# Measured potencies and affinities stand elsewhere. The source made the active and inactive calls.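 Rule for the calls: active = compounds lowering reporter light with a fitted half-maximal concentration no more than twice the top tested dose; inconclusive = flat response with inhibition between 30 and 70%, or poor fit; inactive = rising signal, flat response, or weak potency.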
# Assay: TRPM1 promoter luciferase reporter signal decrease, dose response, MITF inhibitor project, cell-based, SK-MEL-5, dry powder, set 9 (AID 651588)
row,Structure (SMILES),outcome
1,Cc1ccc(NC2=CC(=O)c3ccccc3C2=O)cc1,inactive
2,O=C1C=C(Nc2ccccc2)C(=O)c2ccccc21,inactive
